# ERp5 inh – inhibitors of human ERp5. ERp5 insulin aggregation, absorbance 650 nm, 90 min. inhibition, % at 9.99 µM. 0.05% of 350,000 active. AID 651711;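 active means mean replicate inhibition above about 25%, with every replicate also reaching it, limit read from the data, passing the limit was not always enough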
# NRP1-CendR mod – alters CendR peptide binding to human NRP-1. O14786. FAM-RPARPAR peptide binding to NRP-1, fluorescence polarization. inhibition, % at 25 µM. 0.85% of 360,000 active. AID 602438;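 active means inhibition or corrected inhibition above about 18%, plus a signal ratio from 0.5 to 1.5, limit read from the data, passing the limit was not always enough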
# PDI turbidity – PDI (human) enzyme inhibition; inhibition, % at 10 µM; PDI insulin aggregation turbidity, A650, 90 min; 0.052% of 350,000 active;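 active means mean inhibition across replicates of 30% or more, whatever share of single replicates reach that level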
# PglD inh – inhibitors of Campylobacter jejuni PglD acetyltransferase | purified PglD enzyme, DTNB colorimetric CoA detection | inhibition, % at 12.5 µM | 0.098% of 360,000 active | AID 602405; in the data active means inhibition above about 16%, passing the limit was not always enough
# ARNT TACC3 PPI – disruptors of human ARNT/TACC3 interaction; 0.66% of 390,000 active; AlphaScreen His-ARNT PAS-B/GST-TACC3 binding, luminescence; TACC3 fragment carries E629A point mutation; AID 623870; Q9Y6A5; inhibition, % at 9.99 µM;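 active means mean inhibition of replicates at least 50% and at least half of replicates each reaching 50%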;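 further: 0% = complete ARNT plus TACC3 wells and 100% = ARNT alone without TACC3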
# ALR inh – blocks human ALR sulfhydryl oxidase activity; 3.8% of 290,000 active; AID 485317; P55789; purified ALR, DTT oxidation, H2O2 HRP-luminol luminescence; inhibition, % (no concentration beside the values);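 active means mean replicate inhibition above about 79%, with every replicate also reaching it, limit read from the data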
# Target sequence (P55789 whole entry, looked up): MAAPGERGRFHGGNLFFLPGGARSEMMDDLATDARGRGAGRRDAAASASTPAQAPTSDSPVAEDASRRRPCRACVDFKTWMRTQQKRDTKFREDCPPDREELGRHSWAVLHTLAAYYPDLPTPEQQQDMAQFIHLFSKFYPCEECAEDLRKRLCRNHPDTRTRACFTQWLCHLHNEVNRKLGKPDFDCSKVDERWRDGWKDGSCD
# Active calls of the source: *; ? = inconclusive; . = not tested or not shown. The entries come from a sample that favours hits as a whole.
SMILES,ERp5 inh,NRP1-CendR mod,PDI turbidity,PglD inh,ARNT TACC3 PPI,ALR inh
COc1ccccc1N(C)S(=O)(=O)c1ccc(C(=O)Nc2cccc(Br)c2)cc1,7,27*,-4,-7,-2,-7
COC(=O)CCS(=O)(=O)c1cc(Cl)ccc1Cl,.,-2,0,-3,-3,95*
CC1CCCC(C)N1C(=O)CSc1nc2ccccc2s1 (stereo unspecified),.,-17,-2,-2,-3,98*
COc1ccc(/C=N/Nc2ccc([N+](=O)[O-])cc2)cc1O,1,-127,-6,-10,-1,95*
CNC[C@@H]1Oc2ccc(NS(=O)(=O)c3ccccc3)cc2CC(=O)N([C@@H](C)CO)C[C@H]1C,0,.,.,10,-10,.
Cc1cc(N=Nc2c(O)c3ccccc3[nH]c2=O)ccc1N=Nc1ccc(C(=O)N(C)C)cc1,1,23*,10,-1,2,.
Nc1oc2ccccc2c1C(=O)Cc1ccccc1O[C@@H]1O[C@H](CO)[C@@H](O)[C@H](O)[C@H]1O,0,-1,.,-3,-6,90*
COc1ccccc1-c1nc(C(=O)NCC2CCCO2)cc2c1[nH]c1ccccc12 (stereo unspecified),.,-6,.,-5,3,98*
Cc1ccccc1NC(=O)Cn1c(C)nc2ccc(NC(=O)C3CC3)cc2c1=O,0,-2,-1,-3,-5,-14
C[C@@H]1CN([C@@H](C)CO)C(=O)c2cc(NC(=O)Nc3ccccc3)ccc2O[C@@H]1CN(C)C(=O)Nc1ccc(C(F)(F)F)cc1,-5,.,.,-1,-8,.
COc1ccccc1/C=C1/C(=O)ON=C1C,0,6,2,4,15,98*
Cc1ccc(SCc2noc(C(=O)NCC3CCCO3)c2C(=O)O)cc1C (stereo unspecified),-5,15,3,-3,-1,.
CC(=O)N1CC2(C1)[C@H](c1ccc(-c3ccc(C#N)cc3)cc1)[C@H](CO)N2C(C)=O,-2,.,.,.,.,.
CO[C@H]1CN(C)C(=O)c2cc(NC(=O)c3cnccn3)ccc2OC[C@H](C)N(CCc2ccccc2)C[C@H]1C,10,.,.,2,8,.
Cc1ccc(C)c(-n2c(SCC(=O)N3CCC(C(=O)O)CC3)nnc2-c2cccc(Cl)c2)c1,-1,27*,2,.,0,-1
CC(C)CNC(=O)C(=O)N/N=C/c1cccs1,.,-11,-4,3,27,82*
CCCNC(=O)C[C@@H]1CC[C@@H]2[C@H](COC[C@@H](O)CN2C(=O)c2ccc(F)cc2)O1,0,.,.,1,2,.
CC(=O)N(C)C[C@@H]1Oc2cc(C#Cc3cccc(F)c3)ccc2S(=O)(=O)N([C@@H](C)CO)C[C@H]1C,-3,.,.,4,2,.
O=C(O)c1ccc(N/N=C2/CCSc3ccc(F)cc32)cc1,-3,-20,5,-1,6,98*
COc1ccc(Nc2nc(N)c([N+](=O)[O-])c(N3CCOCC3)n2)cc1,3,-8,0,-10,8,1
Cc1ccc(N(C(=O)c2ccc(Br)o2)C2C=CS(=O)(=O)C2)cc1 (stereo unspecified),-1,-15,-1,2,-27,77*
Cc1ccc(NC(=O)CSc2ncc3ccccn23)cc1,3,4,3,5,-10,99*
Cc1cc(C)cc(NC(=O)C2C3C=CC(O3)C2C(=O)O)c1 (stereo unspecified),3,10,11,8,-3,7
CCCNC(=O)C[C@@H]1CC[C@@H]2[C@H](COC[C@@H](O)CN2Cc2cccc(F)c2)O1,1,.,.,3,-3,.
O=C(c1ncn(Cc2ccccc2)c1C(=O)N1CCN(c2ccccc2)CC1)N1CCN(c2ccccc2)CC1,-2,7,-8,5,7,21
SMILES,ERp5 inh,NRP1-CendR mod,PDI turbidity,PglD inh,ARNT TACC3 PPI,ALR inh
CNC[C@@H]1Oc2cc(-c3cncnc3)ccc2S(=O)(=O)N([C@H](C)CO)C[C@H]1C,2,.,.,3,2,.
COC(=O)c1[nH]c2ccc(C)cc2c1NC(=O)CN1CCc2cc(OC)c(OC)cc2C1,.,-9,4,-7,-4,-2
Oc1ccc(/C=N/N(c2ccccc2)c2ccccc2)cc1O,-5,17,7,-1,13,99*
CC(=O)C1=C(O)C(=O)N(c2ccc(Br)cc2)C1c1ccc(Cl)cc1 (stereo unspecified),1,2,5,2,-8,56
CN(C)c1ccc(/C=C(/NC(=O)c2ccccc2)C(=O)NCCCn2ccnc2)cc1,.,-110,2,-1,3,99*
COc1cccc(NC(=O)N2C[C@H](O)COC[C@H]3O[C@@H](CC(=O)NCc4ccccc4F)CC[C@@H]32)c1,-3,.,.,1,-3,.
COc1cccc(-c2ncc3ccccc3c2COC(=O)c2ccc(C(F)(F)F)cc2)c1,-3,29*,2,4,-5,-4
CC(C)CN(C(=O)COC(=O)c1ccc(C#N)cc1)C1CCS(=O)(=O)C1 (stereo unspecified),-5,4,-7,0,.,-3
O=C(Nc1ccc(Cl)c(Cl)c1)Nc1ccccc1C(=O)O,.,5,-7,-2,.,98*
Cn1cnc([N+](=O)[O-])c1NC(C)(C)C,.,29*,10,-3,-1,-8
O=[N+]([O-])c1ccc(N2CCN(c3ccc([N+](=O)[O-])cc3CO)CC2)c(CO)c1,-1,-24,-2,3,-4,-8
CCn1c(-c2cc(-c3ccccc3)sc2N)n[nH]c1=S,-10,8,9,0,5,99*
Cc1cc(C(=O)COC(=O)c2ccc([N+](=O)[O-])o2)c(C)n1CC1CCCO1 (stereo unspecified),-2,-5,0,-1,11,-251
C[C@@H]1CN([C@@H](C)CO)C(=O)c2cc(NC(=O)CCC(F)(F)F)ccc2O[C@@H](C)CCCCO[C@H]1CN(C)Cc1ccc2c(c1)OCO2,1,.,.,2,-11,.
CCc1ccc(-c2nc(CS(=O)CC(=O)NCc3cccnc3)c(C)o2)cc1 (stereo unspecified),.,-3,-19,5,3,99*
O=C(CSc1nnc(CNC(=O)C23CC4CC(CC(C4)C2)C3)n1-c1ccccc1)Nc1ccc(F)cc1,1,27*,-17,8,-9,-6
CC(=O)c1ccc(NC(=O)CSc2nccn2C)cc1,3,1,0,.,1,?
COc1ccc2c3c(n(C)c2c1)[C@@H](CO)N(Cc1cccnc1)CC31CCN(C(=O)c2cccnc2)CC1,-7,.,.,.,.,.
NC(=O)C1=C[C@H](C2CCCCC2)C[C@H](OCc2ccc(CO)cc2)O1,-3,28*,2,-6,-2,22
Cc1sc(N)nc1-c1c(C)n(C)c2ccccc12,-3,2,-1,-3,8,99*
COc1ccc(C(=O)NC2CCN(C(=S)Nc3ccccc3C)CC2)cc1,-6,19*,0,.,-4,-1
O=C(Nc1ccccc1F)c1ccc(Cn2cc(Cl)cn2)cc1,6,2,0,.,0,100*
CC(C)Cc1nnc(NC(=O)c2cccc(S(=O)(=O)N3CCN(C)CC3)c2)s1,-2,-6,1,6,-7,0
